# High-throughput results (PubChem)
# CSC inhib – cancer stem cell viability inhibitors, primary screen, luminescence; actives 1.1% (n = 300,000); inhibition, % at 7.5 µM; cancer stem cell-like cells viability; in the data active = inhibition above about 75%; tested in HMLE shEcad cells
# aSyn 5UTR inh – MLPCN primary screen, SNCA 5' untranslated region; alpha-synuclein 5'UTR reporter, inhibitor activity; inhibition, % (tested at 7.5 µM); actives 0.82% (n = 300,000); AID 1813, 2009; in the data active = inhibition above about 60%;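 also: H4 neuroglioblastoma cells stably carrying SNCA 5'UTR luciferase fusion; 0% = DMSO wells and 100% = positive control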
# KLF5 inh – KLF5 expression inhibitors, primary screen, DLD-1 cells, luminescence; DLD-1 KLF5 promoter-luciferase reporter; inhibition, % at 5 µM; actives 0.23% (n = 290,000);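 active = inhibition above a per-plate limit of that plate's mean compound inhibition plus 3 SD, cut at about 60% in these data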;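 also: 0% = DMSO wells and 100% = LY294002 at 200 µM; higher means less KLF5 promoter-driven luciferase light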
# IEC-6 tox – cytotoxicity in IEC-6 intestinal epithelial cells, primary screen, cytotoxicity control for KLF5 inhibitor project, cell-based, luminescence; IEC-6 cytotoxicity, luminescence viability; inhibition, % at 5 µM; actives 0.78% (n = 290,000); AID 1825, 2009; in the data active = inhibition above about 22%;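 also: 0% = plate median of test compound wells and 100% = cytotoxic reference compound wells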
# SKKanGAS inh – S. pyogenes SKKanGAS growth inhibitors in kanamycin, primary screen, streptokinase expression inhibitor project, SKKanGAS strain, BacTiter-Glo luminescence. actives 1.3% (n = 300,000). 6 h. inhibition, % at 7.5 µM. AID 1662, 2009;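 active = mean replicate score, as percent of positive control median, at least 50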;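 also: strain carries kanamycin resistance gene driven by streptokinase promoter and grows in 40 µg/ml kanamycin; loss of luminescence reflects streptokinase promoter inhibition or plain growth inhibition; 0% = median of DMSO wells and 100% = positive control at its reference dose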
# * hit, by the source's call; ? = inconclusive; . = no result given. The list is not random: actives were taken first. Their share in the collection is about 3%.
SMILES,CSC inhib,aSyn 5UTR inh,KLF5 inh,IEC-6 tox,SKKanGAS inh
Oc1cccc2ccc(/C=C/c3ccccc3Br)nc12,97.2*,33.2,-73.8,9.5,103.0*
CN(CCO)c1ccc(C=NNc2ccc([N+](=O)[O-])cc2S(=O)(=O)Nc2ccccc2C(=O)O)cc1,20.1,.,.,.,.
Cc1cc(N(C)C)ccc1N=Nc1ccc2ncccc2c1,10.3,-48.6,-131.4,15.7,54.3*
CCOC(=O)C1CCCN(C(=S)Nc2cccc(Cl)c2)C1 (centres undefined),-1.3,12.2,-17.9,-4.6,3.3
Cc1nc(SCc2cccc(F)c2)c2oc3ccccc3c2n1,25.5,3.2,-16.8,-0.2,55.4*
CCOc1ccc2ccccc2c1C(=O)N1CCN(c2ccccc2)CC1,.,7.2,34.8,24.6*,-2.9
COc1ccc(OC)c2c1C(=O)c1ccccc1C2=O,-25.5,2.4,-11.8,-19.3,2.5
COc1cccc(COc2ccc3c(C)cc(=O)oc3c2)c1,6.2,-164.5,-183.5,-2.5,-1.3
COc1cccc(N2CCN(Cc3nc4scc(-c5ccccc5)c4c(=O)[nH]3)CC2)c1,82.2*,-19.7,-1.7,6.1,20.4
O=C(O)c1ccccc1N/N=C/c1cc(Br)cc(Br)c1O,40.3,-110.9,-52.8,-1.0,58.1*
COc1cc(/C=C2/SC(=NCc3ccccc3)N(Cc3ccccc3)C2=O)ccc1O,0.2,22.2,-16.1,-0.8,85.2*
Cc1ccc(C(=O)NC(=S)NNC(=O)COc2ccccc2C)cc1,14.5,-17.3,-27.4,4.0,117.9*
Cc1cccc(NC(=O)c2cc([N+](=O)[O-])ccc2N2CCCCC2)n1,.,20.4,3.1,-0.7,3.2
CCCOc1ccc(/C=N/Nc2ccccc2[N+](=O)[O-])c(O)c1,.,62.0*,-27.9,-1.5,40.8
Cc1ccc2nsnc2c1NC(=O)c1ccc(-c2cc(Cl)ccc2Cl)o1,-17.9,54.4,17.2,4.6,1.0
Cn1nnnc1SCC(=O)Nc1nc(-c2ccccc2)c(-c2ccccc2)o1,5.2,-18.3,-61.1,0.2,59.1*
CCCCCCN1C=CC(=C2C(=O)c3ccccc3C2=O)C=C1,39.9,107.4*,-91.7,5.2,20.6
CC(C)CCNC(=O)c1onc(CSc2nc3ccccc3[nH]2)c1C(=O)NCCC(C)C,8.6,15.3,0.3,4.2,11.5
CCOC(=O)c1nn(-c2ccc(F)cc2)c(-c2ccccc2)c1C(=O)c1ccccc1,78.3*,21.0,-12.5,1.3,-20.9
O=C(Nc1cccc(/C=C/c2nc3ccccc3c(=O)[nH]2)c1)c1ccccc1Cl,42.9,-131.8,-23.8,-1.8,20.3
c1ccc(C(NCCNC(c2ccccc2)c2ccccc2)c2ccccc2)cc1,29.6,6.8,-13.2,0.3,104.6*
Cc1ccccc1-c1nc2c3ccccc3nc(=S)n2[nH]1,-5.5,2.1,-17.9,7.5,94.4*
CN(CC(=O)Nc1ccccc1C(F)(F)F)C(=O)COc1ncnc2ccccc12,-2.0,-0.8,-14.6,-0.3,-1.2
Cc1c(C(=O)N2CCCC2)c(S(=O)(=O)Nc2cccc(Br)c2)c(C)n1C,-11.7,24.1,-18.8,-3.4,6.3
Cc1cccc(C)c1NC(=O)C1CCCN1C(=O)Nc1cccc(F)c1 (centres undefined),7.4,-5.7,-0.1,0.3,-4.8
SMILES,CSC inhib,aSyn 5UTR inh,KLF5 inh,IEC-6 tox,SKKanGAS inh
CCCCn1c(SCC(=O)Nc2nccs2)nc2ccccc2c1=O,-12.5,-1.4,-16.7,-2.1,4.4
CCN(c1ccc(NC(=O)c2ccc(Cl)nc2)cc1)C(C)C,7.1,18.4,16.9,68.8*,-3.3
O=[N+]([O-])c1cc(S(=O)(=O)C(F)(F)F)ccc1Sc1nc2ccccc2s1,101.0*,-11.5,-17.9,-3.0,89.3*
CN(C(=O)C(C)(C)C)C1c2c(ccc3ccccc23)OCC1CO (centres undefined),-9.2,16.9,-16.7,-1.3,3.0
Cc1nn(C(C)C(=O)c2cccc(Cl)c2)c(C)c1[N+](=O)[O-] (centres undefined),-5.7,-0.2,6.0,0.7,7.5
CCOC(=O)c1nc(Nc2ccc(Nc3ccccc3)cc2)c2ccccc2n1,.,-48.2,-40.5,-11.3,55.9*
NS(=O)(=O)c1ccc(N/N=C/c2cn(-c3ccccc3)nc2-c2cccs2)cc1,81.5*,-91.5,-67.3,3.1,10.2
COc1ccccc1NC(=O)Cn1nnc(-c2ccccc2NS(=O)(=O)c2ccccc2)n1,0.7,0.5,21.3,-4.3,-7.8
c1ccc(CSc2ncnc3c2oc2ccccc23)cc1,.,13.5,-51.3,2.6,52.0*
CCOC(=O)c1c2c(n(C)c1C)C(=O)C(=O)c1ccc(Br)cc1-2,121.4*,110.5*,-12.9,3.7,58.9*
O=C(c1cccc(Br)c1)c1coc2ccc(O)cc12,90.8*,.,.,.,.
CCN(CC)S(=O)(=O)c1ccc(N2CCCCC2)c(NC(=O)C2=COCCO2)c1,-4.4,11.0,.,.,-3.7
C[N+]1(CC(O)COCC2COc3ccccc3O2)CCOCC1 (centres undefined),-17.0,-6.2,-6.4,-0.7,-3.7
Cc1nc(SCC(=O)c2cc3ccccc3oc2=O)c(C#N)c(-c2ccccc2)c1C(=O)Nc1ccccc1,32.7,2.3,3.7,0.3,33.4
COC(=O)c1ccc(NC(=S)NC(=O)c2cc(-c3ccccc3)nc3ccccc23)cc1,.,-0.8,-29.1,-7.1,8.2
COc1cccc(-c2cc3nc(-c4ccccc4)cc(N4CCCC(O)C4)n3n2)c1 (centres undefined),90.2*,3.8,-33.6,0.7,48.7
CN1C(=O)/C(=C\c2ccccc2F)Sc2ccc(C(=O)NC3CCN(Cc4ccccc4)CC3)cc21,-7.5,-36.9,-31.1,-4.6,83.2*
Cc1ccc(S(=O)(=O)N(C)C)cc1NC(=S)NC(=O)C12CC3CC(CC(C3)C1)C2,76.6*,35.0,-19.2,4.5,6.3
C[C@@H]1CC[C@]2(C(=O)O)CC[C@]3(C)C(=CCC4[C@]56CC[C@@](O)(OC5)C(C)(C)C6CC[C@]43C)C2[C@H]1C (some centres undefined),96.1*,.,.,.,.
N#Cc1c(NC(=O)CSc2n[nH]c(Cc3ccccc3)n2)oc(-c2ccccc2)c1-c1ccccc1,101.8*,6.1,-12.6,-1.7,?
Cc1cc2oc(=O)c(CC(=O)NCCCO)c(C)c2c2occ(C(C)(C)C)c12,21.4,-45.5,-44.2,-2.4,-5.0
O=C(Nc1ccn(Cc2c(F)c(F)cc(F)c2F)n1)c1ccc(COc2ccccc2Cl)cc1,13.7,-40.5,-26.8,2.3,8.0
CC1CN(c2ccc([N+](=O)[O-])c(NCCOc3ccc(Cl)cc3)c2)CC(C)N1 (centres undefined),108.1*,104.2*,-16.1,-1.9,12.7
COc1cc(OC)cc(-c2sc3ccc(OC)cc3c2C#CC2(N)CCCCC2)c1,104.0*,.,.,.,.
CC(C)OC(=O)Nc1ccc2c(c1)N(C(=O)CCN1CCOCC1)c1ccccc1CC2,8.5,-14.5,-19.4,-0.1,-4.6
Cc1ccc(NC(=O)c2cc(-c3ccc4c(c3)OCO4)on2)cc1C,11.7,-60.7,-39.9,-2.5,5.0
